Shh pathway inh: Hedgehog pathway signaling inhibitors, primary screen, luminescence, Shh-LIGHT2 cells, Gli-luciferase | Shh-LIGHT2 Gli-luciferase reporter, 30 h | inhibition, % (concentration not given with the values) | 22,000 tested, 2.1% active;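 active means mean inhibition across valid replicates above about 65%, limit read from the data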;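 further: pathway switched on by Shh-conditioned medium diluted 1 in 25 in low serum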
NOMO-1 viab: NOMO-1 AML cell viability reduction, primary screen, STK33 inhibitor project, CellTiter-Glo luminescence. 37,000 tested, 7.5% active. inhibition, % (test concentration not listed). NOMO-1 AML viability, 72 h; in the data active means inhibition above about 80%
PD-1 reverse act: activators reversing PD-1 mediated T-cell inhibition, primary screen, luminescence, primary human CD4 T cells, PD-L1 beads. CellTiter-Glo 96 h. activation, % (test concentration not listed). 29,000 tested, under 10 active; call rule not given here;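 further: 0% = median vehicle wells and 100% = positive control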
YB-1 expression: inhibitors of YB-1 gene expression, primary screen, cell-based, fluorescence. U2OS, qRT-PCR YB-1 vs CDIP delta delta Cp, 16 h; stronger effect = higher value; zero = DMSO, each unit about twofold. delta delta Cp (YB-1 minus CDIP) (no concentration beside the values). 30,000 tested, 0.37% active. AID 434959, 2010;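 active means delta delta Cp rounded down to an integer at or above 3, about 3 SD of DMSO wells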;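 further: higher means less YB-1 transcript or more CDIP transcript relative to DMSO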
MITF inh: inhibitors of MITF, primary screen, MITF inhibitor project, cell-based, luminescence. TRPM1 promoter luciferase, 24 h. inhibition, % (no concentration beside the values). 37,000 tested, 0.28% active. AID 2240, 2010; in the data active means inhibition above about 85%;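 further: human melanocyte line stably carrying TRPM1 promoter luciferase reporter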
* marks the source's active call; other numbers are inactive results; · = not tested or not shown; ! = a repeat was not active. The list is not random: actives were taken first. Their share in the collection is about 7.4%.

SMILES	Shh pathway inh	NOMO-1 viab	PD-1 reverse act	YB-1 expression	MITF inh
CN(C)CC[C@H](c1ccc(Cl)cc1)c1ccccn1	23	19	·	-0.24	11
C[C@@H]1CN([C@H](C)CO)C(=O)c2cc(NS(=O)(=O)c3cccs3)ccc2O[C@@H]1CN(C)Cc1ccc(-c2ccccc2)cc1	31	113*	-1	0.037	42
C[C@@H]1CN([C@H](C)CO)C(=O)c2cccc(NS(=O)(=O)c3ccc(F)cc3)c2O[C@H]1CN(C)Cc1ccc(C(=O)Nc2ccccc2N)cc1	·	57	0	0.13	-10
COC(=O)CCSc1ncnc2c1sc1nc(N3CCOCC3)c3c(c12)CCCC3	·	4	-3	·	-41
C[C@]1(OC(=O)/C=C/c2ccccc2)C[C@@H](O)[C@]2(O)C=CO[C@@H](O[C@@H]3O[C@H](CO)[C@@H](O)[C@H](O)[C@H]3O)[C@@H]21	-30	10	·	-0.52	7
C=C1C(=O)O[C@H]2[C@H]1C[C@H](OC(=O)/C(C)=C\C)/C(C)=C\CC[C@@]1(C)O[C@@H]21	5	121*	-15	-0.29	33
c1cncc(-c2nc3ccc4ccccc4c3c3c2CCCC3)c1	31	72	-1	0.63	4
C[C@H]1CN([C@@H](C)CO)C(=O)Cc2cc(NS(=O)(=O)c3cccs3)ccc2O[C@@H]1CN(C)Cc1ccc(-c2ccccc2)cc1	-8	89*	·	0.043	23
O=c1cc(-c2ccccc2)nc2cc(-c3ccccc3)[nH]n12	-241	107*	-2	-0.29	-26
C[C@H](CO)N1C[C@H](C)[C@@H](CN(C)Cc2ccc(C(F)(F)F)cc2)Oc2c(NC(=O)Nc3ccc4c(c3)OCO4)cccc2C1=O	4	105*	-3	-0.37	21
CN(C(=O)C(Cl)Cl)c1ccc(OC(=O)c2ccco2)cc1	-20	4	0	3.7*	-1
O=C(CC1(O)C(=O)N(Cc2ccc(Cl)c(Cl)c2)c2ccccc21)c1cccc([N+](=O)[O-])c1 (centres undefined)	·	108*	-6	·	5
Cc1ccc(S(=O)(=O)Nc2ccc3c(c2)C(=O)N([C@@H](C)CO)C[C@@H](C)[C@H](CN(C)Cc2ccc(-c4ccccc4)cc2)O3)cc1	18	123*	0	0.1	36
C[C@@H]1CN([C@H](C)CO)C(=O)c2cc(NC(=O)Cc3cn(C)c4ccccc34)ccc2O[C@@H]1CN(C)C(=O)Nc1cccc2ccccc12	21	99*	-5	-0.1	-14
C[C@H](CO)N1C[C@H](C)[C@@H](CN(C)Cc2ccc(Oc3ccccc3)cc2)Oc2c(NC(=O)c3ccc(-c4nccs4)cc3)cccc2C1=O	-4	112*	-2	-0.67	40
Cc1noc(C)c1S(=O)(=O)Nc1ccc2c(c1)CC(=O)N([C@H](C)CO)C[C@@H](C)[C@@H](CN(C)C(=O)NC1CCCCC1)O2	-31	16	0	0.69	-6
Cc1ccc(S(=O)(=O)Nc2cccc3c2O[C@@H](CN(C)Cc2ccc(Oc4ccccc4)cc2)[C@@H](C)CN([C@H](C)CO)C3=O)cc1	36	86*	-2	0.2	48
Cc1noc(C)c1S(=O)(=O)Nc1ccc2c(c1)C(=O)N([C@H](C)CO)C[C@H](C)[C@@H](CN(C)S(C)(=O)=O)O2	-7	22	0	-0.043	7
C[C@@H]1CCCCO[C@H](CN(C)C(=O)CCC(F)(F)F)[C@@H](C)CN([C@H](C)CO)C(=O)c2cc(NC(=O)CCCCCC(=O)Nc3ccccc3N)ccc2O1	·	16	-1	-0.43	-3
C[C@@H]1CN([C@@H](C)CO)C(=O)c2cccc(NC(=O)c3nc4ccccc4s3)c2O[C@@H]1CN(C)Cc1ccc2c(c1)OCO2	-55	90*	-2	-0.59	11
COc1ccc(NC(=O)Nc2cccc3c2O[C@@H](CN(C)S(=O)(=O)c2ccc(C)cc2)[C@H](C)CN([C@H](C)CO)C3=O)cc1	0	-3	-2	0.01	-4
O=c1[nH]c(SCc2n[nH]c(=S)n2-c2ccccc2)nc2ccccc12	·	-2	2	·	-27
CSc1sc(C#N)c2c1C(=O)CC(c1ccccc1)C2 (centres undefined)	86*	19	-1	-0.44	11
COc1ccc(NC(=O)Nc2cccc3c2O[C@@H](CN(C)C(=O)Nc2cccc4ccccc24)[C@@H](C)CN([C@H](C)CO)C3=O)cc1	-21	15	3	-0.19	5
C[C@H](CO)N1C[C@H](C)[C@H](CN(C)Cc2ccc(-c3ccccc3)cc2)Oc2c(NC(=O)c3ccc(-c4nccs4)cc3)cccc2C1=O	7	88*	0	0.44	7
SMILES	Shh pathway inh	NOMO-1 viab	PD-1 reverse act	YB-1 expression	MITF inh
C[C@H]1CN([C@@H](C)CO)C(=O)c2cccc(NC(=O)Nc3ccc4c(c3)OCO4)c2O[C@H]1CN(C)S(=O)(=O)c1ccc(F)cc1	101*	13	-2	-0.12	-30
CN(C)/C=C/C(=O)c1sc(SCc2ccc(Cl)cc2)c2c1CC(C)(C)CC2=O	12	113*	-1	-0.41	-1
CN1CCN(CCCN2c3ccccc3Sc3ccc(C(F)(F)F)cc32)CC1	10	112*!	·	0.14	5
CCOC(=O)c1cnc(SCC(=O)Nc2ccccc2C)nc1N	·	14	-2	·	-6
CC(c1ccccc1)n1c(CCCO)nc2ccccc21 (centres undefined)	·	20	0	·	8
C[C@H](CO)N1C[C@H](C)[C@H](CN(C)C(=O)Nc2ccc3c(c2)OCO3)Oc2c(NC(=O)C3CCCCC3)cccc2C1=O	-49	32	-2	-0.2	-6
CC(C)c1ccc(NC(=O)CSc2nnc(-c3ccc(Cl)c(Cl)c3)n2C)cc1	·	-6	3	·	-10
O=c1cc(-c2ccccc2)n(-c2ccccc2)cn1	-70	101*	-5	-0.38	-19
COc1cc(C2Oc3c(OC)cc(CCCO)cc3C2CO)ccc1O[C@H]1O[C@H](C)[C@@H](O)[C@H](O)[C@@H]1O (some centres undefined)	-35	6	1	-0.52	-68
C[C@H]1CN([C@@H](C)CO)C(=O)c2cc(NC(=O)Nc3ccc(C(F)(F)F)cc3)ccc2O[C@@H]1CN(C)Cc1ccc2c(c1)OCO2	·	101*	-5	-0.93	-12
CCn1c(C)[n+](CC)c2ccccc21	-16	-14	3	0.19	5
Cc1ccc(S(=O)(=O)Nc2ccc3c(c2)C(=O)N([C@H](C)CO)C[C@H](C)[C@H](CN(C)C(=O)Nc2cccc4ccccc24)OCCCC[C@@H](C)O3)cc1	-9	111*	-1	-0.24	11

Screening data deposited in PubChem BioAssay by Broad Institute.
